Source: PubChem (National Center for Advancing Translational Sciences (NCATS))
Rows were chosen to be rich in hits. Some 7.9% of all compounds tested hit in one or more screens of this group.
HCMV inh = blocks human cytomegalovirus replication. HFF cells, HCMV-luciferase reporter, 72 h; active compounds read low. 4.5% of 410,000 active. activity change, negative = inhibition, % at 57.5 µM; in the data active means activity change below about -60%; inconclusive means no clear call, values can overlap the other calls; inactive means above about -39%
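HFF cells seeded 16 h at 37C, treated with compounds, infected with luciferase-reporter HCMV at MOI 1 PFU/cell; luciferase read at 72 h post infection, normalized to buffer-only and Salinomycin controls.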
FMDV antiviral = antivirals against foot and mouth disease virus; AID 1159524; Potency, µM (titrated, usually from 57.9 µM), without a hit: at the top dose activity change, negative = inhibition, actives largely listed as inhibitors; 1.2% of 410,000 active; FMDV antiviral cell-based qHTS; calls by dose curve; tested in HEK293T cells; further: read-out not given here; potency means the concentration at half of the fitted maximal effect; nearly all actives have a fitted effect of over 45% in size
MARV entry inh = Marburg virus entry inhibition; Potency, µM (series often up to 37.8 µM), for the others: top-dose activity change, negative = inhibition, hits mostly inhibitors; 1.8% of 300,000 active; AID 540276; Marburg virus pseudotyped entry inhibition, cell reporter; calls by dose curve; tested in HEK293 cells; further: potency means the concentration at half of the fitted maximal effect
LASV entry inh = blocks Lassa virus binding to or entry into cells | Lassa virus pseudotype entry inhibition, cell reporter | Potency, µM (top dose mostly 37.9 µM), inactives show top-dose activity change, negative = inhibition, usual class: inhibitors | 1.2% of 300,000 active; calls by dose curve; tested in HEK293 cells; further: potency means the concentration at half of the fitted maximal effect; nearly all actives have a fitted effect of over 50% in size
HCV inh = HCV inhibition | Huh7.5.1 HCVcc-Cre infection, luciferase reporter, 44 h | Potency, µM (top dose mostly 41.8 µM), for the others: at the top dose activity change, negative = inhibition, most hits filed as inhibitors | 3.4% of 340,000 active | AID 651820; active means well fitted inhibition curve with a large enough effect; inconclusive means small, poorly fitted or top-dose-only effect, or another doubt; inactive means no such curve, though single readings can be large or run the other way; further: potency means the concentration at half of the fitted maximal effect
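HCVcc-Cre virus at an moi near 0.5 was added right after compound to cells cultured 4 h from seeding (1,000 cells/well). Luciferase activity was determined 44 h later, 15 min after substrate addition at RT.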
The depositor's hits bear a star; ? = inconclusive; nt = no result shown; + = active, no number; ! = not active in a repeat; [ ] = remark or other dose. On the % scale 0 is the no-effect control and ±100 the full control effect.

SMILES | HCMV inh | FMDV antiviral | MARV entry inh | LASV entry inh | HCV inh
COc1ccccc1CNC(=O)c1ccc2nc(CCc3ccccc3)oc2c1 | 6 | -16% | nt | -12%[46.1 µM] | nt
COCCn1c(SCC(=O)NC2CCCC2)nc2ccccc2c1=O | -100* | -13% | 11% | 4% | 13%
COc1ccccc1NC(=O)CSc1nc2ccccc2c2nc(-c3ccccc3)nn12 | -14 | -25% | nt | -16%[46.1 µM] | nt
Cc1nc(N2CCN(C(=O)c3cccs3)CC2)c2c3c(sc2n1)CCCC3 | -21 | 25µM* | -3%[46.1 µM] | ? | 11µM*
CN(C)CCCNc1ncnc2sc(-c3ccccc3)cc12 | -6 | -14% | nt | nt | ?
CC(=O)c1c(C)[nH]c(C(=O)OCC(=O)Nc2cccc(S(=O)(=O)N(C)C)c2)c1C | -61* | -14% | 0%[46.1 µM] | -6%[46.1 µM] | 6.3µM*
COc1ccc(OC)c(N2C(=O)NC(=O)/C(=C/c3ccc([N+](=O)[O-])s3)C2=O)c1 | 3 | -20% | ? | 10% | 12%
CC(=O)N1c2ccc(S(=O)(=O)N3CCCC(C(=O)N4CCC(C)CC4)C3)cc2CC1C (stereo not drawn) | ? | ? | nt | nt | 11µM*
O=C(N/N=C/c1ccccn1)c1cccc([N+](=O)[O-])c1 | -14 | -2% | ? | -20% | -9%
CN(C)Cc1ccccc1-c1cc(N(C)C)ncn1 | nt | -12% | nt | nt | nt
CCN1CCN(CC(=O)c2ccc(C)cc2)CC1 | -67* | -11% | nt | nt | 9%
COc1ccc(N(C(=O)CCl)C(C(=O)NC2CCCCC2)c2cccnc2)cc1 (stereo not drawn) | -102* | 11µM* | ? | 13µM* | 3.2µM*
Cc1cc2c(nc1C)CCCN2CC(O)CN1CCN(C)CC1 (stereo not drawn) | nt | nt | 18%[14.2 µM] | nt | nt
Cc1oc2cc3oc(=O)c(CCC(=O)N4C[C@H]5C[C@@H](C4)c4cccc(=O)n4C5)c(C)c3cc2c1C | -14 | -11% | nt | nt | -26%
CC1CCN(CCc2nc3cc(NC(=O)COc4ccc(Cl)cc4)ccc3n2C)CC1 | ? | -22% | nt | nt | 11µM*
COc1ccc(C=C(C#N)C(=O)c2ccccc2)cc1 | 42 | -15% | nt | nt | nt
O=C(NC1CCCC1)C(c1ccc(F)cc1)N(Cc1ccc(F)cc1)C(=O)CCl (stereo not drawn) | -67* | ? | -7% | -19% | ?
CCCC(=O)NC(c1ccccc1)c1c(O)ccc2ccccc12 (stereo not drawn) | 9 | -18% | nt | nt | ?
O=C(O)CSc1nc2c(c(C(F)(F)F)n1)CCCC2 | -96*! | -8% | 6%[46.1 µM] | -13% | 12%
O=C(CNc1ccccc1F)Nc1cc(S(=O)(=O)N2CCCCC2)ccc1Cl | -26 | -22% | nt | nt | ?
O=C(Cn1ncc2c(Cl)cccc21)NCc1cccc(Br)c1 | -3 | 11% | 2%[46.1 µM] | -24%[46.1 µM] | nt
CCOc1ccc(/C=C2/Sc3ccc(C(=O)N4CCOCC4)cc3N(C)C2=O)cc1OC | 11 | -24% | ? | ? | ?
CC(Nc1oc(-c2ccc(COc3ccccc3)o2)nc1C#N)c1ccccc1 (stereo not drawn) | -79* | -13% | -1%[46.1 µM] | ? | nt
Cc1cc2cc(CNC(=S)NC3CCCCC3)ccc2[nH]1 | -63* | 11% | -14% | ? | 10µM*
O=C1NC(=Nc2ccccc2)S/C1=C\c1ccccc1 | -86* | 70% | nt | nt | 0%
SMILES | HCMV inh | FMDV antiviral | MARV entry inh | LASV entry inh | HCV inh
O=S(=O)(NCCc1csc(-c2cccnc2)n1)c1cccc(F)c1 | -11 | 4% | -2% | 19% | 4%
CC(C)CCNC(=S)Nc1ccc(Br)cc1 | ? | -16% | ? | ? | -12%
COc1ccc(Cl)cc1NC(=O)CC(C)c1ccccc1 (stereo not drawn) | -19 | -7% | 0% | 0% | 8.9µM*
O=C(NC1CCCc2ccccc21)c1ccc(Br)cc1 (stereo not drawn) | -17 | 12% | ? | -19% | -19%
COc1ccc(F)cc1S(=O)(=O)Nc1cccc(-c2ccc(N3CCCCCC3)nn2)c1 | -2 | 39% | nt | 19%[46.1 µM] | nt
O=C(NC(Cc1c[nH]c2ccccc12)C(=O)N/N=C/c1cccnc1)c1cccs1 (stereo not drawn) | -78* | -12% | ? | ? | 13%
Cc1nc(C(C)NC2CCN(c3cccc(NC(=O)c4ccncc4)c3)CC2)cs1 (stereo not drawn) | nt | 11% | nt | nt | nt
Cc1ccccc1OCCSCc1nc2ccccc2[nH]1 | ? | -6% | -4% | -1% | ?
CCN(Cc1ccccc1)C(=O)c1cccc(S(=O)(=O)N2CCN(c3ccc(F)cc3)CC2)c1 | ? | ? | -26% | ? | ?
Cc1ccc(C)n1C1C(=O)N(Cc2ccc(C(C)C)cc2)c2ccc(F)cc21 (stereo not drawn) | 27 | nt | nt | nt | nt
O=c1c2cccnc2[nH]c(=S)n1CCCN1CCN(c2ccccc2F)CC1 | -30 | 0% | -28% | ? | -2%
O=[N+]([O-])c1cccc(-c2nc(-c3cccs3)c(-c3cccs3)[nH]2)c1 | 4 | ? | ? | -15% | 13µM*
O=C(NN=Cc1ccco1)C(=O)Nc1cccc(C(F)(F)F)c1 | -6 | nt | nt | nt | nt
CCOC(=O)N1CCN(C(=O)C2CCC(=O)N(Cc3cccc(C(F)(F)F)c3)C2)CC1 (stereo not drawn) | -26 | -18% | 5% | -10% | nt
CCN(CC)CCCN(C(=O)c1ccc(Br)cc1)c1nc(-c2ccc(OC)cc2)cs1 | -36 | -8% | 3.5µM* | ? | ?
Cc1ccc(C(C#N)c2ccc(C(=O)c3ccc(F)cc3)cc2)cc1 (stereo not drawn) | -78* | -22% | ? | 10µM* | ?
COc1ccc(CCNC(=O)c2cc(-c3ccc(C)c(C)c3)nc3ccccc23)cc1OC | 31 | 2% | nt | ? | nt
Cc1cccc(N(C)C(=S)Oc2ccc3ccccc3c2)c1 | -61* | -23% | -8% | -2% | 3%[8.37 µM]
Cc1ccc(O)cc1Nc1ccnc2cc(-c3ccccn3)ccc12 | nt | nt | nt | 25µM* | nt
COc1ccccc1NS(=O)(=O)c1cc(N2Cc3ccccc3C2=N)ccc1N1CCOCC1 | ? | 26% | 7.1µM* | ? | -20%
O=C(Nc1ccc2oc(-c3ccncc3)nc2c1)c1ccc2c(c1)OCCO2 | ? | 0% | -1%[46.1 µM] | -18% | 13%
COc1ccc(N(C)S(=O)(=O)c2cccc(C(=O)N(C)Cc3ccc(C)o3)c2)cc1 | -1 | -23% | ? | 5µM* | -17%
Cn1nnnc1SCCCNCc1cc(Br)ccc1OCc1ccccc1F | ? | ? | ? | -11%[46.1 µM] | nt
CCCCCCNC(=O)c1cc(S(=O)(=O)N2CCc3ccccc32)ccc1F | -69* | -14% | nt | nt | 4%
CC1C(=O)N2CCCc3cc(NC(=O)C(=O)NCCc4ccc(F)cc4)cc1c32 (stereo not drawn) | 24 | 0% | 6%[46.1 µM] | -20% | 11µM*
Cn1c(=N)n(CC(=O)O)c2ccccc21 | -10 | 6% | -2% | 1% | -8%
